Assay results: PubChem BioAssay AID1159580 (chemical genetic matrix, 2015)
Where “and” joins values, the source holds several entries; their conditions need not be identical. Equal values may be shown once. About 2,000 (36%) of roughly 5,500 compounds were called active. Roughly 18% stayed inconclusive and do not appear here. Cut-off read from the data, not from the text of the source: active = normalized growth mostly below about 0.91 (no sharp cut-off); inconclusive = no clear call, values can overlap the other calls; inactive = mostly above about 0.92. This is one part of the list.

Assay: chemical genetic growth profiling, strain panel (AID 1159580);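 note: tested at 20 µM; growth read once vehicle control cultures reached saturation at 30 °C; 1 = growth at the plate median or of vehicle wells; lower values mean less growth of the strain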
Conditions: S. cerevisiae deletion strains, growth OD

Measured: normalized growth

C=C[C@H]1CN2CC[C@H]1C[C@H]2[C@H](O)c1ccnc2ccccc12
inactive: locus YAL013W, strain DEP1, hits give low values 1.01 | locus YAL021C, strain ccr4, hits give low values 1 | locus YAL026C, strain drs2, hits give low values 0.995 | locus YAL030W, strain snc1, hits give low values 0.997 | locus YBL061C, strain skt5, hits give low values 0.995 | locus YBR009C, strain hhf1, hits give low values 0.992 | locus YBR021W, strain FUR4, hits give low values 1.01 | locus YBR023C, strain chs3, hits give low values 0.992 | locus YBR171W, strain sec66, hits give low values 1 | locus YBR229C, strain ROT2, hits give low values 1.01 | locus YBR231C, strain swc5, hits give low values 0.984 | locus YBR279W, strain paf1, hits give low values 1 | locus YCL011C, strain gbp2, hits give low values 1.01 | locus YCL016C, strain dcc1, hits give low values 0.994 | locus YCL029C, strain bik1, hits give low values 0.969 | locus YCL061C, strain MRC1, hits give low values 0.983 | locus YCL069W, strain vba3, hits give low values 1.01 | locus YCR088W, strain abp1, hits give low values 1 | locus YDL005C, strain med2, hits give low values 0.997 | locus YDL035C, strain GPR1, hits give low values 0.986 | locus YDL040C, strain nat1, hits give low values 0.999 | locus YDL074C, strain BRE1, hits give low values 1.04 | locus YDL101C, strain DUN1, hits give low values 0.988 | locus YDL134C, strain PPH21, hits give low values 1 | locus YDL185W, strain tfp1, hits give low values 0.965 | locus YDL192W, strain arf1, hits give low values 0.979 | locus YDR001C, strain nth1, hits give low values 0.986 | locus YDR069C, strain doa4, hits give low values 1.01 | locus YDR101C, strain arx1, hits give low values 0.985 | locus YDR137W, strain rgp1, hits give low values 1.02 | locus YDR150W, strain NUM1, hits give low values 0.966 | locus YDR159W, strain sac3, hits give low values 0.949 | locus YDR162C, strain NBP2, hits give low values 1.01 | locus YDR195W, strain ref2 0.959 | locus YDR297W, strain sur2, hits give low values 1 | locus YDR318W, strain mcm21, hits give low values 0.989 | locus YDR334W, strain swr1, hits give low values 1 | locus YDR335W, strain msn5, hits give low values 0.993 | locus YDR388W, hits give low values 0.979 | locus YDR392W, strain spt3, hits give low values 0.999 | locus YDR502C, strain sam2, hits give low values 0.979 | locus YEL003W, strain gim4, hits give low values 0.995 | locus YEL037C, strain rad23, hits give low values 0.993 | locus YEL061C, strain CIN8 (second series), hits give low values 0.999 | locus YEL061C, strain CIN8, hits give low values 1 | locus YER015W, strain faa2, hits give low values 1 | locus YER016W, strain bim1, hits give low values 0.975 | locus YER110C, hits give low values 0.976 | locus YER111C, strain swi4, hits give low values 1.01 | locus YER155C, strain BEM2 (second series), hits give low values 0.977 | locus YER155C, strain BEM2, hits give low values 0.98 | locus YER167W, strain BCK2, hits give low values 1.01 | locus YFR010W, strain ubp6, hits give low values 1.01 | locus YGL078C, strain dbp3, hits give low values 0.985 | locus YGL086W, strain mad1, hits give low values 0.99 | locus YGL167C, strain pmr1, hits give low values 0.987 | locus YGL173C, strain kem1, hits give low values 0.977 | locus YGL227W, strain vid30, hits give low values 1 | locus YGL240W, strain doc1, hits give low values 0.984 | locus YGL248W, strain PDE1, hits give low values 1.01 | locus YGL253W, strain hxk2, hits give low values 1 | locus YGR078C, strain PAC10, hits give low values 1.01 | locus YGR135W, strain pre9, hits give low values 0.974 | locus YGR229C, strain SMI1, hits give low values 1.02 | locus YGR252W, strain gcn5, hits give low values 0.982 | locus YHR013C, strain ard1, hits give low values 1 | locus YHR027C, strain rpn1, hits give low values 0.997 | locus YHR030C, strain SLT2, hits give low values 1 and 0.969 | locus YHR079C, strain IRE1 (second series), hits give low values 0.986 | locus YHR079C, strain IRE1, hits give low values 0.968 | locus YHR094C, strain hxt1, hits give low values 0.973 | locus YHR129C, strain ARP1, hits give low values 1.01 | locus YHR142W, strain chs7, hits give low values 1 | locus YHR200W, strain rpn10, hits give low values 0.981 | locus YIL066C, strain RNR3, hits give low values 1 | locus YIL073C, strain SPO22, hits give low values 0.927 | locus YIL125W, strain kgd1, hits give low values 0.994 | locus YIR030C, strain dcg1, hits give low values 0.979 | locus YJL092W, strain hpr5, hits give low values 0.999 | locus YJL095W, strain BCK1 (second series), hits give low values 0.998 | locus YJL095W, strain BCK1, hits give low values 1.04 and 0.962 | locus YJL115W, strain asf1, hits give low values 1 | locus YJL129C, strain trk1, hits give low values 0.988 | locus YJL134W, strain LCB3, hits give low values 0.995 | locus YJL154C, strain vps35, hits give low values 1 | locus YJL164C, strain tpk1, hits give low values 1.01 | locus YJL166W, strain qcr8, hits give low values 0.95 | locus YJL168C, strain set2, hits give low values 0.986 | locus YJL187C, strain SWE1 (second series), hits give low values 0.977 | locus YJR043C, strain POL32, hits give low values 1.01 | locus YJR066W, strain TOR1, hits give low values 0.942
